The campaign covered roughly 360,000 compounds. About 16,000 (4.4%) were called active. Entries that show only a call come without a potency. Roughly 9% stayed inconclusive and do not appear here. This excerpt belongs to a sample that is enriched for actives. Unmarked numbers belong to inactive results. Calls come from the whole dose curve; as a rule, active = well fitted inhibition curve with a large enough effect; inconclusive = small, poorly fitted or top-dose-only effect; inactive = no such curve, though single readings can be large or run the other way.
Target: Bromodomain adjacent to zinc finger domain protein 2B (Homo sapiens) (UniProt Q9UIF8)
Assay: qHTS Assay for Inhibitors of BAZ2B; note: nearly all actives have a fitted effect of over 60% in size
Conditions: AlphaScreen BAZ2B-H3K14Ac peptide displacement; series mostly up to 114 µM
Summary of the method: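 AlphaScreen displacement of biotin-H3(5-23)K14Ac peptide (50 nM final) from BAZ2B (50 nM final) in PBS pH 7.4, 0.01% Tween-20; complex preformed 30 min RT, then compounds (top 110 uM) 30 min RT, beads 20 min dark.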
Potency is the fitted concentration of half-maximal effect.

Bromodomain adjacent to zinc finger domain protein 2B (Homo sapiens), sequence (Q9UIF8 whole entry, looked up, the tested form may be a part): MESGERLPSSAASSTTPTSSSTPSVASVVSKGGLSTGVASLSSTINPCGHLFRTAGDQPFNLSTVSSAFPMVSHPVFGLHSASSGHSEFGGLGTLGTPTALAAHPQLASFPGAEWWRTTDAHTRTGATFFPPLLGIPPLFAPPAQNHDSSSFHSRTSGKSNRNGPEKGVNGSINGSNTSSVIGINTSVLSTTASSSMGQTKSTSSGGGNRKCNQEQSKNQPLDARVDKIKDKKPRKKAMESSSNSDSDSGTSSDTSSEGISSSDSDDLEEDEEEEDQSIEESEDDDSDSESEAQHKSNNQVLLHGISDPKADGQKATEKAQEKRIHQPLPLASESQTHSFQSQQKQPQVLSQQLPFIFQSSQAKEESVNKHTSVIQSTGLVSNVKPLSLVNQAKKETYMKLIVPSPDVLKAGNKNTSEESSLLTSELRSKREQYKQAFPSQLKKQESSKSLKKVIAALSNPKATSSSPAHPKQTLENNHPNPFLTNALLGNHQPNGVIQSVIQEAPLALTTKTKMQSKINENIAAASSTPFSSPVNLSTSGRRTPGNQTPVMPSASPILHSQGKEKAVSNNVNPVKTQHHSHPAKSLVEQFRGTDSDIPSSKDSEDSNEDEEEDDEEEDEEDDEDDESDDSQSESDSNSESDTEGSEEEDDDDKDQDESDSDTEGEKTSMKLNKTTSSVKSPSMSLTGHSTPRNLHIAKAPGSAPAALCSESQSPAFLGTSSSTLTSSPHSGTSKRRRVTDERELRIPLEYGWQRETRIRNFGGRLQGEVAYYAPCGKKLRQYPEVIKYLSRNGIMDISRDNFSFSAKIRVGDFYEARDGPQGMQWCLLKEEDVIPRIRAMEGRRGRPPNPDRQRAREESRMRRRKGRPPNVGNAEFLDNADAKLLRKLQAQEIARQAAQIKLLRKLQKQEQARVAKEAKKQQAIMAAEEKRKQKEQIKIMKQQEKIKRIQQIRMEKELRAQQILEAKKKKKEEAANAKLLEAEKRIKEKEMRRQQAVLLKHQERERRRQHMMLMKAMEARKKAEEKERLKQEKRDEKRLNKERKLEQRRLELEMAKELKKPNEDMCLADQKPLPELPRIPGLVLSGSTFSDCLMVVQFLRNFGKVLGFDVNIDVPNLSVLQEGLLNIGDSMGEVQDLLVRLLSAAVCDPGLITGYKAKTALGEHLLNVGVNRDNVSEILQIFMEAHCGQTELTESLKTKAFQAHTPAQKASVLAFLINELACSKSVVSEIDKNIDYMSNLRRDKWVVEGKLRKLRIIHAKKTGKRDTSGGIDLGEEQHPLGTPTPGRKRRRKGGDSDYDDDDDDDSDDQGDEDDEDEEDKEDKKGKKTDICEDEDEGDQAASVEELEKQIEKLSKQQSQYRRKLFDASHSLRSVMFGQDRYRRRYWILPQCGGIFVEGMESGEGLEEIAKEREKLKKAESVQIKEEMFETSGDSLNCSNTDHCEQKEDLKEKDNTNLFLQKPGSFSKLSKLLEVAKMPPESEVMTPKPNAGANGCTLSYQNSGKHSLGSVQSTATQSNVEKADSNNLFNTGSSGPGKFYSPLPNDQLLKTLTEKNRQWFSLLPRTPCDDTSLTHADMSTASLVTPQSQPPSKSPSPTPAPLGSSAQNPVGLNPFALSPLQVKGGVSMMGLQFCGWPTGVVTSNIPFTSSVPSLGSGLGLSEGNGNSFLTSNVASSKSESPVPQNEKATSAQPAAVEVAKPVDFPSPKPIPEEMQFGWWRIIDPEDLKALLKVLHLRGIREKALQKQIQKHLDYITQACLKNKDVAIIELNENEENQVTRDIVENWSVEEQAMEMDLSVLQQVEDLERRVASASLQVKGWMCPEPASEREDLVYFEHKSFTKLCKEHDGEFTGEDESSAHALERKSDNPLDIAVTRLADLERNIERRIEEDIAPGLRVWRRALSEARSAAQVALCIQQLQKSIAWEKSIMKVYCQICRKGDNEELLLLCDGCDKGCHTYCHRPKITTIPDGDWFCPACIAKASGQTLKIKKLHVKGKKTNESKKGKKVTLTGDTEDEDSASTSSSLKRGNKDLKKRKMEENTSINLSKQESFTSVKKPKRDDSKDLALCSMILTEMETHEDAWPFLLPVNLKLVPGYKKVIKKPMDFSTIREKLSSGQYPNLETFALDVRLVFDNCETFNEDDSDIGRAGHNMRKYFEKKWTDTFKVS

Structure (SMILES) | Potency | activity change, negative = inhibition
O=c1[nH]n2c(-c3ccccc3)nc(O)c2c2ccccc12 | inactive | 
Oc1ccccc1-c1nc(/C=C/c2ccc(F)cc2)no1 | inactive | 
O=C(c1ccncc1)N1CCN(c2ccc3ccccc3n2)CC1 | inactive | 
COc1cccc(-c2nc(S(=O)(=O)c3ccc(C)cc3)c(NCc3ccccc3)o2)c1 | inactive | 
CC(=O)NCC(=O)N1CCCC(C(=O)c2ccc3c4c(cccc24)CC3)C1 (stereo not drawn) | inactive | 
Cc1ccc(-c2nc(SCc3ccc(Br)cc3)n3[nH]c(=O)cc3n2)cc1 | 79.4 µM (active) | 
Clc1cccc(N=C2NN=C(c3ccc4c(c3)OCCO4)CS2)c1 | inactive | 
Cc1nc2c(-c3ccccc3)c(C)nn2c(C)c1CCC(=O)NCCc1ccccc1 | inactive | 
O=C1CN(C(=O)Nc2ccccc2C(F)(F)F)C(c2ccccc2)c2c(sc3c2CCCC3)N1 (stereo not drawn) | inactive | 
COc1ccccc1N1CCN(c2ccc([N+](=O)[O-])nc2)CC1 | inactive | 
COc1cccc2c1cc1c(=O)n(CC(=O)N3CCN(c4ccccc4)CC3)nc(C)n12 | inactive | 
CCN1CCN(c2cc(C)c3cc(NC(=O)c4cc(Cl)ccc4OC)ccc3n2)CC1 | inactive | 
CCOC(=O)C1CCCCN1Cc1ccc(OC)c(OC)c1OC (stereo not drawn) | 31.6 µM (active) | 
Cc1cccc(NC(=O)c2ccc3nc(C(C)C)oc3c2)c1C | inactive | 
COC(=O)[C@H]1[C@H]2C[C@H]3c4[nH]c5ccccc5c4CCN3C[C@@H]2CC[C@@H]1O | inactive | 
Cc1ccc(CCCOC(=O)C[N+]2(C)CCCCC2)cc1 | inactive | 
COc1ccc(Cn2c(C(=O)O)c(CNCCc3cccs3)c3ccc(OC)cc32)cc1 | inactive | 
COc1ccc(CCNS(=O)(=O)c2cc(-c3cc(C)no3)ccc2C)cc1OC | inactive | 
CC1CCN(c2nc3ccc(C(=O)N4CCN(c5ccccc5)CC4)cc3s2)CC1 | inactive | 
Cc1ccccc1-c1nc2cc(NC(=O)c3cccc(OCCC(C)C)c3)ccc2o1 | inactive | 
COCCCNC(=O)Cn1cc(/C=C(\C#N)C(=O)N2CCN(c3ccccc3)CC2)c2ccccc21 | inactive | 
COc1ccccc1CN1CCC(CNC(=O)c2cnn(-c3cccc(Cl)c3)c2C2CCN(C(=O)OC(C)(C)C)CC2)CC1 | inactive | 
Cc1ccc(N(CC(=O)NCC(C)c2ccccc2)S(=O)(=O)N(C)C)cc1 (stereo not drawn) | inactive | 
O=C(N/N=C/c1ccccn1)C12CC3CC(CC(C3)C1)C2 | inactive | 
COc1ccc(CNC(=O)CS(=O)Cc2nc(-c3cccc(C)c3)oc2C)cc1 (stereo not drawn) | inactive | 
Cc1cc(/C=C2\SC(=O)N(C)C2=O)c(C)n1-c1cccc(C(=O)O)c1 | 79.4 µM (active) | 

Structure (SMILES) | Potency | activity change, negative = inhibition
CC(=O)Nc1cc(C(=O)NCc2ccc(F)cc2)ccc1Sc1ccc(F)cc1 | inactive | 
COc1cccc(C(=O)NC2=NC(c3ccc(N(C)C)cc3)CC(=O)N2)c1 (stereo not drawn) | inactive | 
CC1CCN(c2oc(-c3ccccc3F)nc2C#N)CC1 | 14.1 µM (active) | 
CC(C)(C)OC(=O)N1CCC(c2c(C(=O)N3CCc4ccccc4C3)cnn2-c2ccc(F)cc2)CC1 | inactive | 
CC(=O)c1c(C)n(-c2ccc(N(C)C)cc2)c2ccc(OCC(N)=O)cc12 | 50.1 µM (active) | 
O=C(C1CCCN(S(=O)(=O)c2cccc3nonc23)C1)N1CCN(c2ccccc2F)CC1 (stereo not drawn) | inactive | 
COc1ccc(Cc2nnc(NC(=O)Cc3cccs3)s2)cc1 | 44.7 µM (active) | 
CCOC(=O)C1CCN(S(=O)(=O)c2cc(F)ccc2OC)CC1 | inactive | 
Cc1ccc(S(=O)(=O)N2CCN(CC(=O)N/N=C/c3cc([N+](=O)[O-])ccc3Cl)CC2)cc1 | inactive | 
COc1cccc(-c2nnc(SCC(=O)N3CCC(C)CC3)o2)c1 | inactive | 
Cc1ccc(-n2cnc3cc(C(=O)NCCC4=CCCCC4)ccc32)cc1Cl | inactive | 
Cc1ccc(Cl)cc1N1CCN(C(=O)CN2C(=O)COc3ccc(S(=O)(=O)N4CCOCC4)cc32)CC1 | inactive | 
COCc1ccc(C(=O)N2CCc3c([nH]c4ccccc34)C2c2ccccn2)s1 (stereo not drawn) | 35.5 µM (active) | 
Cc1ccc(-c2nn(CCC(=O)Nc3ccc(Cl)c(Cl)c3)c(=O)c3ccccc23)cc1 | inactive | 
CC1CN(C(=O)N2CCC(C(=O)NCc3ccco3)CC2)c2cc(Cl)ccc2O1 (stereo not drawn) | inactive | 
COc1ccc(C2C(C#N)=C(N)Oc3n[nH]c(C)c32)cc1CN1CCN(c2ccc(F)cc2)CC1 (stereo not drawn) | 50.1 µM (active) | 
COC(=O)c1cc2occc2n1Cc1nc(-c2ccc(C)cc2)oc1C | inactive | 
Cc1ccccc1CSc1nnc(-c2ccccn2)n1N | 28.2 µM (active) | 
Cc1c2cnn(-c3ccccc3)c(=O)c2c(C)n1C(C)C(=O)Nc1ccc(Br)cc1F (stereo not drawn) | inactive | 
Cc1cc(-c2ccc(C)c(S(=O)(=O)Nc3ccc(S(N)(=O)=O)cc3)c2)on1 | inactive | 
COc1ccc(CCNC(=O)Cc2ccc(C)cc2)cc1OC | 79.4 µM (active) | 
Cc1ccc(NC(=O)COc2ccc(/C=N\NC(=O)c3cccnc3)cc2)cc1C | 56.2 µM (active) | 
Cc1ccc(/C=C2\SC(=S)N(CCC(=O)Nc3ccc(O)cc3)C2=O)cc1 | inactive | 
COc1cccc(Cn2c(CNS(=O)(=O)c3ccc(Cl)s3)nc3cccnc32)c1 | inactive | 
CCCn1c(=N)n(CC(O)COc2ccccc2OC)c2ccccc21 (stereo not drawn) | inactive | 
Cc1ccnc(SCC(N)=O)n1 | inactive | 

Structure (SMILES) | Potency | activity change, negative = inhibition
COc1ccc(CCNC(=S)N2CCN(S(=O)(=O)c3ccc(Cl)cc3)CC2)cc1 | inactive | 
Oc1c(CN2CCCC2)cc(COCc2ccccc2)c2cccnc12 | 17.8 µM (active) | 
CC1(C(=O)NCCc2c[nH]c3ccccc23)C=CC2(CCCCC2)N1C(=O)c1ccccc1 (stereo not drawn) | inactive | 
COc1ccc(CN2C(=O)C(NC(=O)c3cccc(C)c3)(C(F)(F)F)N=C2c2ccccc2)cc1 (stereo not drawn) | inactive | 
Cc1cccc(NC(=S)NCCN(C2CCCCC2)C2CCCC2)c1 | inactive | 
COc1ccccc1N1CCN(C(=O)C2CCN(S(=O)(=O)c3c(C)noc3/C=C/c3ccc(C)cc3)CC2)CC1 | inactive | 
CCc1ccccc1NC(=O)CSc1nnc(-c2ccccc2)c(-c2ccccc2)n1 | inactive | 
Cc1nn(Cc2ccc(F)cc2)c(C)c1NC(=O)c1cc(CC(C)C)on1 | inactive | 
CCOc1ccc(NC(=O)C2CCN(S(=O)(=O)c3cc(-c4noc(C)n4)ccc3C)CC2)cc1 | inactive | 
CC1CC(C)CN(CC(=O)Nc2ccc(S(N)(=O)=O)cc2)C1 (stereo not drawn) | inactive | 
Cc1ccc(-c2cc(C(F)(F)F)c(C#N)c(SCC(=O)Nc3ccccc3)n2)cc1 | inactive | 
COc1ccccc1C(=O)N1CCN=C1SCc1cccnc1 | inactive | 
CC(C)(c1ccccc1)c1ccc(OCCN)cc1 | inactive | 
O=[N+]([O-])c1cc(Cl)cc(/C=N/NC(=S)Nc2cc(S(=O)(=O)N3CCOCC3)ccc2Cl)c1O | 1.78 µM (active) | 
Cc1ccccc1CSc1nnc(Cn2c(=O)sc3ccccc32)n1C | inactive | 
O=C(CCSCc1ccccc1F)N1CCN(c2ccc(Cl)cc2)CC1 | inactive | 
C#CCOCCOCCOCCNc1nc(N2CCN(C(=O)[C@H](Cc3ccc(O)cc3)n3cc(C(N)CC(C)C)nn3)CC2)nc(N2CCN(C(=O)[C@H](CCC(=O)O)n3cc(C(N)[C@H](C)CC)nn3)CC2)n1 (stereo partly drawn) | 70.8 µM (active) | 
CCc1nnc(NC(=O)c2cc(S(=O)(=O)N3CCCCC3)ccc2C)s1 | inactive | 
COc1ccc(CNc2nc(-c3ccccc3)nn2C(=O)c2ccccc2OC)cc1 | inactive | 
O=C(CNC(=O)c1cccnc1)N/N=C/c1cccnc1 | inactive | 
CN(C)c1ccc(Nc2c3c4c(cccc4n(C)c2=O)C(=O)c2ccccc2-3)cc1 | 1.58 µM (active) | 
Cc1ccc(-n2nc3c(=O)n(C(C)C(=O)NCc4ccc5c(c4)OCO5)nc(C)c3c2C)cc1 (stereo not drawn) | 79.4 µM (active) | 
Cc1ccc(NC(=O)c2cccs2)cc1S(=O)(=O)N(C)C | inactive | 
COc1ccc2c(c1)Cc1sc(NC(=O)c3ccccc3Br)nc1-2 | inactive | 
CN(C)CCCn1c(-c2ccc(Cl)cc2)csc1=Nc1ccccc1 | 12.6 µM (active) | 
COC(=O)C(=Nc1ccccc1)/C(C(=O)C(=O)N(C)c1ccccc1)=C(\O)c1ccc(Cl)cc1 | 50.1 µM (active) | 

Structure (SMILES) | Potency | activity change, negative = inhibition
O=C(Nc1ccc(S(=O)(=O)N2CCC(c3nc4ccccc4s3)CC2)cc1)c1ccccc1F | inactive | 
Cc1ccc(C(=O)CSc2nc(-c3ccccc3)nc3c2CCCC3)c(C)c1 | inactive | 
CC(=O)N1CCCc2cc(S(=O)(=O)Nc3ccc(Cl)cc3F)ccc21 | inactive | 
CCOc1ccccc1NC(=O)CSc1ncc(S(=O)(=O)c2ccc(C(C)(C)C)cc2)c(=O)[nH]1 | inactive | 
Cc1cc(NC(=O)CSc2nnnn2-c2ccc(F)cc2)no1 | inactive | 
O=C(CC1N=C2c3ccccc3N=C(SCc3ccc(F)cc3)N2C1=O)NCc1cccs1 (stereo not drawn) | inactive | 
Cc1nn2c(=O)cc(COC(=O)CNC(=O)c3ccc(F)cc3)nc2s1 | inactive | 
CCS(=O)(=O)N1CCc2cc(C(=O)NCc3ccc(C)cc3)ccc21 | inactive | 
COc1ccccc1N1CCN(S(=O)(=O)CCNC(=O)COc2ccc(F)cc2)CC1 | inactive | 
CCOCCCNC(=O)c1ccc2nc(CCc3ccccc3)oc2c1 | inactive | 
CC(C)(C)c1ccc(NC(=O)COC(=O)CCc2nc3ccccc3c(=O)[nH]2)cc1 | inactive | 
CN1C2CCC1CC(NC(=O)c1ccc([N+](=O)[O-])cc1)C2 (stereo not drawn) | inactive | 
COc1ccc(-n2c(SCC(N)=O)nc3c(oc4ccccc43)c2=O)cc1 | inactive | 
CCc1ccc(NC(=O)CCCc2nnc3n(CCCOC)c(=O)c4sccc4n23)cc1 | inactive | 
COc1cccc(OC)c1C(=O)NC(=S)NCc1ccco1 | 79.4 µM (active) | 
Cc1ccccc1CNC(=O)C(=O)NCC(c1cccs1)S(=O)(=O)c1cccs1 (stereo not drawn) | inactive | 
O=C(N/N=C/c1cccnc1)c1cc2ccccc2cc1O | inactive | 
Fc1ccccc1Oc1ncnc2c1oc1ccccc12 | inactive | 
COc1ccc(CCN2C(=O)c3oc4cc(C)cc(C)c4c(=O)c3C2c2ccccc2F)cc1OC (stereo not drawn) | inactive | 
CC(=O)c1cc(-c2ccccc2)n(CCC(=O)NC2CCCCCC2)c1C | 50.1 µM (active) | 
CC(C)(C)OC(=O)NCCCCCNC(=O)c1nc[nH]c1C(=O)NCc1ccccc1 | inactive | 
CCc1ccc(C2C(C(=O)Nc3ccccc3)=C(C)Nc3c(C(=O)Nc4ccc(C)cc4)cnn32)cc1 (stereo not drawn) |  | 8.98% [at 57.1 µM]
CCCC(=O)N1CCN(c2nc3c(OC)ccc(C)c3s2)CC1 | inactive | 
Cc1cccc(C(=O)N2CCc3c([nH]c4ccccc34)C2CC(C)C)n1 (stereo not drawn) | inactive | 
COc1ccc(OC)c2sc(N3CCN(C(=O)C4COc5ccccc5O4)CC3)nc12 (stereo not drawn) | inactive | 

From PubChem BioAssay AID504333 (National Center for Advancing Translational Sciences (NCATS), 2011)
